In PubChem BioAssay (NCI):
This is part of a sample that, as a whole, favours compounds with a hit. Of some 83,000 tested, about 20% had one in any assay.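 Assay: single dose, 48 h. Readout: percent growth (0 = no net growth; negative = cell death). Active: <10.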 Active and inactive are the calls of the source.

How the values were obtained:
Assay in all cases: NCI-60 one-dose screen, 48 h (100 = growth as untreated, 0 = no growth, -100 = all killed)
Details in all cases: 10 µM
[1] = test system: HCT-15 colon
[2] = test system: HT29 colon
[3] = test system: SNB-75 CNS
[4] = test system: SNB-19 CNS
[5] = test system: U251 CNS
[6] = test system: PC-3 prostate
[7] = test system: SK-MEL-5 melanoma
[8] = test system: UACC-62 melanoma
[9] = test system: LOX IMVI melanoma
[10] = test system: SK-MEL-28 melanoma

Measured: growth

COc1ccc(C=CC(=O)c2ccc(-n3c(C)nc4c(cnn4-c4ccccc4)c3=O)cc2)cc1
inactive: [1] 53.5% | [2] 71.5% | [3] 98.1% | [4] 81.8% | [5] 74.1% | [6] 65.1% | [7] 27.7% | [8] 50% | [9] 43.9% | [10] 90.4%

Nc1nnc(-c2c[nH]c3ccc(F)cc23)c(-c2c[nH]c3ncccc23)n1
inactive: [1] 69.3% | [2] 59.5% | [3] 29.1% | [4] 33.9% | [5] 37.6% | [6] 67.5% | [7] 63.7% | [8] 51.7% | [10] 71.3%

O=c1[nH]c2ccc(Cl)cc2cc1CSc1ccc(Nc2nccc(-c3ccc(Cl)cc3)n2)cc1
inactive: [1] 16.3% | [2] 44.9% | [3] 101% | [4] 77.5% | [5] 21% | [6] 34.4% | [7] 97% | [8] 100% | [9] 35.8% | [10] 98.7%

Cc1ccc(C(C)C)cc1NC(=O)c1ccccc1N(C)C
inactive: [1] 76.6% | [2] 74.6% | [3] 112% | [4] 93% | [5] 87.6% | [6] 73.7% | [7] 86.8% | [8] 63.1% | [9] 86.8% | [10] 92.9%

COc1ccccc1[C@H]1C(C(=O)c2ccc(Cl)cc2)C2(N[C@@H]1c1ccccc1)C(=O)Nc1ccccc12 (stereo partly specified)
inactive: [3] 55.6% | [4] 13.7%
active: [1] -18.7% | [2] -53.1% | [5] -31% | [6] 5.37% | [7] -87.2% | [8] -74.9% | [9] -97.3% | [10] -36.6%

COc1ccc2nc(Cl)c(-c3cc(-c4ccccc4)nc(N)n3)cc2c1
active: [1] -64.5% | [2] 7.7% | [3] -1.67% | [4] 7.38% | [5] -62.4% | [9] -86%
inactive: [6] 33.6% | [7] 66% | [8] 28.4% | [10] 61.4%

COc1ccc(NC(=O)CSc2nnc(-c3ccc4nc(-c5ccc(Cl)cc5)[nH]c4c3)o2)cc1
active: [5] -15.3% | [8] 7.61%
inactive: [1] 29.9% | [2] 34.6% | [3] 112% | [4] 33.7% | [6] 51.9% | [7] 16.1% | [10] 10.1%

COc1cc(C2CC(c3ccccc3)=Nc3c(N)nc(N)nc3N2)ccc1Oc1nc(Nc2ccc(F)cc2)nc(N(C)C)n1 (stereo unspecified)
inactive: [1] 20.8% | [2] 24.7% | [3] 61% | [4] 62.2% | [5] 56.3% | [6] 40.7% | [8] 48.5% | [9] 23.2% | [10] 67.8%
active: [7] -97.8%

O=C(N/N=C/c1ccc(B(O)O)o1)c1[nH]c2ccc(Br)cc2c1-c1ccccc1
inactive: [1] 16.1% | [3] 98.1% | [4] 40.7% | [5] 10.1% | [6] 19.2% | [7] 11.5% | [8] 19.4% | [9] 32.9% | [10] 62.1%
active: [2] 3.98%

Cc1noc2c(Cc3ccc([N+](=O)[O-])cc3)nn(CC(=O)N/N=C/c3ccc(Br)cc3)c(=O)c12
inactive: [1] 94.8% | [2] 86.1% | [3] 104% | [4] 69.6% | [5] 70.4% | [6] 78.1% | [7] 92% | [8] 80.1% | [9] 52.2% | [10] 96.4%

O=c1oc2ccc(-c3ccc(F)cc3F)cc2c(=O)n1-c1ccc(F)c(Cl)c1
inactive: [2] 23.1% | [4] 12.5%
active: [1] -23.6% | [3] -23.7% | [5] 7.08% | [6] 5.69% | [7] -91.6% | [8] -60.2% | [9] -69.9% | [10] -21%

CN1CCN(Cc2ccc(C(=O)Nc3cccc(Nc4ccc5cc(O)ccc5n4)c3)cc2C(F)(F)F)CC1
active: [1] -81% | [2] -49.4% | [3] -11.4% | [4] -54% | [5] -65% | [6] -22.9% | [7] -99.7% | [8] -90.1% | [9] -93.5% | [10] -91.9%

CN(C)c1ccc(/C=C/C(=O)c2ccc(NC(=O)CN3C(=O)NC(C)(c4ccccc4)C3=O)cc2)cc1 (stereo unspecified)
inactive: [1] 26.9% | [2] 19.5% | [3] 80.6% | [4] 70.5% | [5] 46% | [6] 43.3% | [7] 23.2% | [8] 46.6% | [9] 41.4% | [10] 70.7%

C=C[C@H]1[C@H](O[C@@H]2OC(CO)[C@@H](O)[C@H](O)C2OC(=O)c2c(O)cc(O)cc2-c2cccc(O)c2)OC=C2C(=O)OCC[C@H]21 (stereo partly specified)
inactive: [1] 93.7% | [2] 108% | [3] 93.2% | [4] 97.2% | [5] 104% | [6] 103% | [7] 100% | [8] 98% | [9] 99.3% | [10] 102%

CCN1CCN(Cc2ccc(C(=O)Nc3cccc(-c4cn(-c5ccc6oc(=O)ccc6c5)nn4)c3)cc2C(F)(F)F)CC1
active: [1] -100% | [2] -100% | [3] -33.2% | [4] -100% | [5] -100% | [6] -40.8% | [7] -100% | [8] -100% | [9] -100% | [10] -100%

O=C(Nc1cccc(-c2cn(-c3ccc4oc(=O)ccc4c3)nn2)c1)Nc1cc(C(F)(F)F)cc(C(F)(F)F)c1
inactive: [1] 19% | [2] 44.9% | [3] 17.8% | [4] 27.4% | [5] 13.4% | [6] 27.7% | [8] 11.3% | [9] 17.2% | [10] 22.5%
active: [7] 2.67%

O=C(c1ccc(O)cc1)C1[C@H](c2ccc(Br)cc2)[C@@H](c2ccccc2)NC12C(=O)Nc1ccc(Br)cc12 (stereo partly specified)
active: [1] -47.3% | [2] -31.5% | [5] -48.7% | [7] -76.7% | [8] -35.7% | [9] -100%
inactive: [3] 45.8% | [4] 11.8% | [6] 21.4% | [10] 26.2%

COC(=O)C(Cc1ccc(O)c(O)c1)NC(=O)C(CSC/C=C(\C)CCCC(C)CCCC(C)CCCC(C)C)NC(C)=O (stereo unspecified)
inactive: [1] 15.5% | [2] 40.5% | [3] 42.8% | [4] 10.8% | [7] 36.8% | [8] 13% | [9] 19.7% | [10] 25.1%
active: [5] 4.85% | [6] 2.28%

CN1CCN(c2ccc(Nc3nc(N4CCN(S(=O)(=O)c5ccc(F)cc5)CC4)c4sccc4n3)cc2)CC1
active: [1] -79.8% | [2] -63.1% | [3] -97.9% | [4] -98.1% | [5] -98.5% | [6] -18.4% | [7] -100% | [8] -93.3% | [10] -95.4%

Cc1cc(C)cc(Oc2cccc(-c3c(C)nnn3C3CCN(CCN(C)C)CC3)n2)c1
inactive: [2] 11% | [3] 16.7% | [4] 47.7% | [5] 36.5% | [6] 37.7% | [8] 18.2% | [10] 19%
active: [1] 7.96% | [7] -53.4% | [9] 2.35%

O=C(Nc1ccc(I)cc1F)c1cc(-c2ccc(F)cc2F)ccc1O
active: [1] 5.34% | [3] -23.7% | [5] 4.61% | [6] 2.22% | [7] -75.3% | [8] -14.4% | [9] 6.5% | [10] 4.38%
inactive: [2] 17% | [4] 11.3%

CCCn1c(=O)c2[nH]c(-c3ccc(OCc4nc5ccc(F)cc5[nH]4)cc3)nc2n(CCC)c1=O
inactive: [1] 28.7% | [2] 26.7% | [4] 50.4% | [6] 36.3% | [10] 38%
active: [3] -23.5% | [5] 0.191% | [7] -22.5% | [8] 3.86% | [9] -29.3%

CC(=O)Nc1nc(-c2ccc(N3CCN(C)CC3)c(NS(=O)(=O)c3cccc4c(N(C)C)cccc34)c2)cs1
inactive: [1] 18.5% | [2] 21.7% | [3] 56.5% | [4] 58.8% | [5] 28.1% | [6] 48.7% | [7] 12.5% | [8] 13.1%
active: [9] -35.6% | [10] -80.1%

CN(C)c1nc(NCCNS(=O)(=O)c2ccc(C(=O)/C=C/c3ccccc3)cc2)nc(Nc2ccc(F)cc2)n1
inactive: [3] 87.3% | [4] 41.7% | [6] 16.4% | [7] 30.2% | [8] 26.5% | [10] 31.4%
active: [1] -67.2% | [2] -59.8% | [5] -56.2% | [9] -100%

COc1ccc2c3nc4cc(C)c(C)cc4nc3n(CCN(C)C)c2c1
inactive: [2] 31.4% | [3] 21.5% | [6] 21.2%
active: [1] 1.95% | [4] 9.9% | [5] -73.1% | [7] -80.7% | [8] 3.37% | [10] -63.9%

O=C(Nc1ccncc1)c1ccc(-n2c(=O)[nH]c3ccccc3c2=O)cc1
inactive: [1] 97.9% | [2] 105% | [3] 107% | [4] 91.1% | [5] 99.7% | [6] 92.4% | [7] 90.8% | [8] 76.9% | [9] 83.9% | [10] 104%
